PubChem BioAssay
Calls of active or inactive are those of the source.

test: osmotic lysis modulators in infected erythrocytes, primary screen, PSAC antagonist project, cell-based, P. falciparum Indochina, OD700, 3 h (AID 1156); conditions: higher = more signal, called active from +8 up or from −8 down

z-score, inactive:
[N-]=[N+]=NCc1ccccc1C[C@]1(C(=O)NCc2ccccc2)N=C(c2ccc(OCCCO)cc2)O[C@H]1c1ccccc1CN=[N+]=[N-] 2.53
COCCOC(=O)N1C(=O)[C@@]2(c3cc(C#Cc4ccc(OC)cc4)ccc31)[C@H](c1ccc(OCCO)cc1)N1[C@H](c3ccccc3)[C@H](c3ccccc3)OC(=O)[C@H]1[C@@H]2C(=O)N1CCCCCCC1 0.306
Cc1ccc(S[C@]2(C(=O)NC3CC3)CC(=O)N(Cc3cc(C(F)(F)F)cc(C(F)(F)F)c3)[C@@H]2c2ccc(CO)cc2I)cc1 0.231
CC1(C)OC[C@@]23C=C(Br)[C@@H](C[C@H]12)[C@@]1(CO1)C3=O 0.0349
CCOC(=O)C1=CC[C@@H](c2ccccc2)N(S(=O)(=O)c2ccc(C)cc2)[C@H]1C#N -0.157
COc1ccccc1CN1C(=O)c2ccccc2[C@](Cc2ccccc2I)(C(=O)NCCCN(C)C)[C@@H]1c1ccc(CO)cc1 -5.31
CCCC=C(CCC)[C@@H](NC(=O)c1ccco1)c1ccc(C(=O)OC)cc1 0.893
CC(C)(C)OC(=O)CC[C@]1(C(N)=O)N=C(c2ccc(OCCCO)cc2)O[C@H]1c1ccccc1CN=[N+]=[N-] -0.173
COc1ccc(NN2C(C(O)c3cc(C(F)(F)F)cc(C(F)(F)F)c3)C=CC3C(=O)N(C4CCCCC4)C(=O)C32)cc1 (stereo not drawn) 0.545
COc1ccc(CCNC(=O)[C@@]2(C)c3ccccc3C(=O)N(Cc3cc(C(F)(F)F)cc(C(F)(F)F)c3)[C@H]2c2ccc(CO)cc2)cc1 1.85
CC(C)C(=C=CC[C@@H](O)c1ccc(OCCO)cc1)CCO -0.143
C=CCC(OC(C)=O)[C@@H]1[C@@H](N(Cc2cc3ccccc3o2)C(=O)c2ccc(-c3ccccc3)cc2)c2cc(OCCCO)ccc2N1C(=O)c1ccc2ccccc2n1 (stereo partly drawn) -0.44
CC(C)c1ccc(NN2C(C(O)C(C)C)C=CC3C(=O)N(c4ccccc4)C(=O)C32)cc1 (stereo not drawn) 0.42
CCCC[C@H]1OB(O)C[C@H]2C1=C(COC)C[C@H]1C(=O)C=CC(=O)[C@H]12 0.224
COc1ccc([Si](C)(C)[C@H]2[C@H](CCn3cc([C@H](O)c4ccccc4)nn3)O[C@@]3(C(=O)N(c4ccccc4)c4ccccc43)[C@@H]2C)cc1 0.56
N#Cc1ccc(C(O)C2C=CC3C(=O)NC(=O)C3N2Nc2ccccn2)cc1 (stereo not drawn) -0.138
O=C1C2C=CC(C(O)c3cccs3)N(Nc3ccccc3)C2C(=O)N1c1ccccc1 (stereo not drawn) 0.916
CC(C)=CCN(C(=O)C#Cc1ccccc1)[C@H](CO)c1ccccc1 -2.25
CCCC[C@@H]1C[C@H]1[C@@H](NC(=O)Cc1ccccc1)c1ccc(Cl)cc1 2.18
O=C1C2C=CC(C(O)c3ccc([N+](=O)[O-])cc3)N(Nc3ccccc3)C2C(=O)N1c1ccccc1 (stereo not drawn) 2.09
O=C1C2C=CC(C(O)C(c3ccccc3)c3ccccc3)N(Nc3ccccc3)C2C(=O)N1c1ccccc1 (stereo not drawn) 0.331
CC(C)CNC(=O)[C@@]1(C)c2ccccc2C(=O)N(Cc2cc(F)cc(C(F)(F)F)c2)[C@H]1c1ccc(CO)cc1 0.33
Cc1c(NC(=O)/C(C#N)=C/c2ccc(Cl)cc2)c(=O)n(-c2ccccc2)n1C -0.597
CN1C(=O)[C@]2(CCS(=O)(=O)c3ccccc3)N=C(c3ccc(OCCCO)cc3)O[C@@H]2c2ccccc21 2.49
COc1cccc(C[C@H]2C[C@@H](CO[Si](C(C)C)(C(C)C)C(C)C)N3C(=O)[C@@]4(C(C)=O)O[C@@]23[C@@H]2C(=O)N(C)C(=O)[C@@H]24)c1 -0.176
CC(=O)n1cc(C(O)C2C=CC3C(=O)N(c4ccccc4)C(=O)C3N2Nc2ccccc2F)c2ccccc21 (stereo not drawn) 0.0784
CC=CC(O)C1C=CC2C(=O)N(C)C(=O)C2N1NC(=O)OC(C)(C)C (stereo not drawn) -0.0501

test: PSAC antagonists in infected red cells, primary screen, cell-based, P. falciparum Indochina, OD700, 18 h (AID 1157); conditions: P. falciparum Indochina infected erythrocytes, osmotic lysis OD700, 18 h; higher = more signal, called active from +8 up or from −8 down

z-score, inactive:
CCCCC(=C=CC[C@@H](O)c1cccc(OCCO)c1)CCO 0.528
C=CCOC(=O)[C@@H]1[C@H]2C(=O)O[C@H](c3ccccc3)[C@H](c3ccccc3)N2[C@H](c2ccc(OCCOC(=O)[C@H]3C[C@H]4C(=O)NCC(=O)N4[C@H]3c3ccc(O)cc3)cc2)[C@@]12C(=O)Nc1ccc(I)cc12 1.16
CN1C=C(C(=O)OCCS(C)(=O)=O)C(C(=O)OCCS(C)(=O)=O)=CC(CCCO)=CC1c1ccc(CN2CCCC2)cc1 (stereo not drawn) 0.0374
COCCOC(=O)N1C(=O)[C@@]2(c3cc(C#CC4(O)CCCCCC4)ccc31)[C@H](C(=O)N1CCc3cc(OC)c(OC)cc3C1)[C@H]1C(=O)O[C@H](c3ccccc3)[C@H](c3ccccc3)N1[C@@H]2c1ccc(O)cc1 0.712
O=C1O[C@@H](c2ccccc2)[C@@H](c2ccccc2)N2[C@@H](c3ccc(OCCO)cc3)[C@]3(C(=O)Nc4ccc(C#CCCO)cc43)[C@@H](C(=O)Nc3nc4ccccc4s3)[C@H]12 -1.15
COCCCNC(=O)[C@@H]1c2ccccc2C(=O)N(C2CCCCC2)[C@H]1c1ccc(CO)cc1 -0.51
C=CC[C@]1(C(=O)NCc2ccccc2)COC(c2ccc(OCCCO)cc2)=N1 0.541
CN(C)CCCNC(=O)[C@@]1(Cc2ccccc2I)c2ccccc2C(=O)N(Cc2ccccc2)[C@H]1c1ccc(CO)cc1 0.452
COc1cccc(OC)c1C(=O)O[C@H]1[C@@H]2OC(=O)[C@H](Cc3cccc(Br)c3)C/C=C/C[C@@H](Cc3cccc(Br)c3)C(=O)O[C@H]2[C@@H](OC)O[C@@H]1CO 0.581
[N-]=[N+]=NCc1ccccc1C[C@]1(C(=O)NCc2ccccc2)N=C(c2ccc(OCCCO)cc2)O[C@H]1c1ccccc1CN=[N+]=[N-] 0.936
COCCOC(=O)N1C(=O)[C@@]2(c3cc(C#Cc4ccc(OC)cc4)ccc31)[C@H](c1ccc(OCCO)cc1)N1[C@H](c3ccccc3)[C@H](c3ccccc3)OC(=O)[C@H]1[C@@H]2C(=O)N1CCCCCCC1 0.0489
Cc1ccc(S[C@]2(C(=O)NC3CC3)CC(=O)N(Cc3cc(C(F)(F)F)cc(C(F)(F)F)c3)[C@@H]2c2ccc(CO)cc2I)cc1 0.229
CC1(C)OC[C@@]23C=C(Br)[C@@H](C[C@H]12)[C@@]1(CO1)C3=O -0.0371
CCOC(=O)C1=CC[C@@H](c2ccccc2)N(S(=O)(=O)c2ccc(C)cc2)[C@H]1C#N 0.999
COc1ccccc1CN1C(=O)c2ccccc2[C@](Cc2ccccc2I)(C(=O)NCCCN(C)C)[C@@H]1c1ccc(CO)cc1 -0.379
CCCC=C(CCC)[C@@H](NC(=O)c1ccco1)c1ccc(C(=O)OC)cc1 1.11
CC(C)(C)OC(=O)CC[C@]1(C(N)=O)N=C(c2ccc(OCCCO)cc2)O[C@H]1c1ccccc1CN=[N+]=[N-] 0.223
COc1ccc(NN2C(C(O)c3cc(C(F)(F)F)cc(C(F)(F)F)c3)C=CC3C(=O)N(C4CCCCC4)C(=O)C32)cc1 (stereo not drawn) 0.632
COc1ccc(CCNC(=O)[C@@]2(C)c3ccccc3C(=O)N(Cc3cc(C(F)(F)F)cc(C(F)(F)F)c3)[C@H]2c2ccc(CO)cc2)cc1 -0.388
CC(C)C(=C=CC[C@@H](O)c1ccc(OCCO)cc1)CCO -1.58
C=CCC(OC(C)=O)[C@@H]1[C@@H](N(Cc2cc3ccccc3o2)C(=O)c2ccc(-c3ccccc3)cc2)c2cc(OCCCO)ccc2N1C(=O)c1ccc2ccccc2n1 (stereo partly drawn) 0.655
CC(C)c1ccc(NN2C(C(O)C(C)C)C=CC3C(=O)N(c4ccccc4)C(=O)C32)cc1 (stereo not drawn) 1.37
CCCC[C@H]1OB(O)C[C@H]2C1=C(COC)C[C@H]1C(=O)C=CC(=O)[C@H]12 0.231
COc1ccc([Si](C)(C)[C@H]2[C@H](CCn3cc([C@H](O)c4ccccc4)nn3)O[C@@]3(C(=O)N(c4ccccc4)c4ccccc43)[C@@H]2C)cc1 1.23
N#Cc1ccc(C(O)C2C=CC3C(=O)NC(=O)C3N2Nc2ccccn2)cc1 (stereo not drawn) -1.01
O=C1C2C=CC(C(O)c3cccs3)N(Nc3ccccc3)C2C(=O)N1c1ccccc1 (stereo not drawn) -0.423
CC(C)=CCN(C(=O)C#Cc1ccccc1)[C@H](CO)c1ccccc1 0.402
CCCC[C@@H]1C[C@H]1[C@@H](NC(=O)Cc1ccccc1)c1ccc(Cl)cc1 1.53
O=C1C2C=CC(C(O)c3ccc([N+](=O)[O-])cc3)N(Nc3ccccc3)C2C(=O)N1c1ccccc1 (stereo not drawn) 1.9
O=C1C2C=CC(C(O)C(c3ccccc3)c3ccccc3)N(Nc3ccccc3)C2C(=O)N1c1ccccc1 (stereo not drawn) 1.41
CC(C)CNC(=O)[C@@]1(C)c2ccccc2C(=O)N(Cc2cc(F)cc(C(F)(F)F)c2)[C@H]1c1ccc(CO)cc1 0.253
Cc1c(NC(=O)/C(C#N)=C/c2ccc(Cl)cc2)c(=O)n(-c2ccccc2)n1C -1.44
CN1C(=O)[C@]2(CCS(=O)(=O)c3ccccc3)N=C(c3ccc(OCCCO)cc3)O[C@@H]2c2ccccc21 1.87
COc1cccc(C[C@H]2C[C@@H](CO[Si](C(C)C)(C(C)C)C(C)C)N3C(=O)[C@@]4(C(C)=O)O[C@@]23[C@@H]2C(=O)N(C)C(=O)[C@@H]24)c1 0.0375
CC(=O)n1cc(C(O)C2C=CC3C(=O)N(c4ccccc4)C(=O)C3N2Nc2ccccc2F)c2ccccc21 (stereo not drawn) -0.0595
CC=CC(O)C1C=CC2C(=O)N(C)C(=O)C2N1NC(=O)OC(C)(C)C (stereo not drawn) 0.556
